Compound activity: PubChem BioAssay, several laboratories
BoNT A protease: BoNT/A light chain protease inhibitors, primary screen, biochemical, flow cytometry, MLPCN library; actives 0.17% (n = 360,000); multiplex microsphere protease substrate cleavage; inhibition, % at 10 µM; AID 588499, 2011; note: plate controls were buffer without enzyme for full effect and enzyme alone for no effect
BoNT-F LC inh: BoNT/F light chain protease inhibitors, primary screen, biochemical, flow cytometry, MLPCN library. Multiplex microsphere protease cleavage assay. inhibition, % at 10 µM. actives 0.22% (n = 360,000). AID 588497, 2011; in the data active = inhibition above about 35%, passing the limit was not always enough; inconclusive = no clear call, values can overlap the other calls; note: plate controls were buffer without enzyme for full effect and enzyme alone for no effect
Anthrax LF prot: Bacillus anthracis LF protease inhibitors, primary screen, biochemical, multiplex microsphere, MLPCN library; actives 0.12% (n = 360,000); multiplex microsphere protease cleavage assay; inhibition, % at 10 µM; Lethal factor (Bacillus anthracis), P15917; note: plate controls were buffer without enzyme for full effect and enzyme alone for no effect
Target sequence (P15917 whole entry, looked up): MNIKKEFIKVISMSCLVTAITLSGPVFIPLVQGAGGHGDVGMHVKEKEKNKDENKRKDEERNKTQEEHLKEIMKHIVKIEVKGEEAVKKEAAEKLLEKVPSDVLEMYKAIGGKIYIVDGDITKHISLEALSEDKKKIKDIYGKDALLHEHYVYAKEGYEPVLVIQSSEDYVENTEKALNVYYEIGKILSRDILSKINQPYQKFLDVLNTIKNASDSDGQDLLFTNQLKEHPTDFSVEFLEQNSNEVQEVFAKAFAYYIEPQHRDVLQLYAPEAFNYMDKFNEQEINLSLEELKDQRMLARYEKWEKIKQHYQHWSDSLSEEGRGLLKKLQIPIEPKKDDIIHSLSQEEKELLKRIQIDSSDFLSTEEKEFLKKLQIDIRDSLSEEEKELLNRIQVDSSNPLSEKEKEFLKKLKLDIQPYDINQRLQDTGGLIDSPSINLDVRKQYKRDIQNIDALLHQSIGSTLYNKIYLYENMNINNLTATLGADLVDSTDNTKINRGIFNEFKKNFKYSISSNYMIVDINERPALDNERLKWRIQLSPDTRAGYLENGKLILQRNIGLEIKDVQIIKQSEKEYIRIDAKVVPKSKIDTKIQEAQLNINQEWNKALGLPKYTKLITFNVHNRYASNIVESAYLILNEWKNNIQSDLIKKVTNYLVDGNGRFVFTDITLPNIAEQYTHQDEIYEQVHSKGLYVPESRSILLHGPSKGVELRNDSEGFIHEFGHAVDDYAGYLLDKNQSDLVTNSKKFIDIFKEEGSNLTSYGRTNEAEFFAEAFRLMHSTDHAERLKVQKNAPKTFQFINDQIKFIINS
Autofluor counter: compound fluorescence in toxin protease inhibitor counterscreen; compound autofluorescence counterscreen, microsphere flow cytometry; stronger effect = higher value; fluorescence intensity (test concentration not listed); actives 3.1% (n = 360,000); AID 624483; in the data active = fluorescence intensity above about 16000; inconclusive = no clear call, values can overlap the other calls
SARS 3CLpro inh: SARS-CoV 3CLpro protease inhibitors, primary screen, biochemical, quenched FRET. Replicase polyprotein 1ab (Severe acute respiratory syndrome coronavirus), P0C6X7. recombinant SARS-CoV 3CLpro, quenched FRET peptide cleavage. inhibition, % at 6 µM. actives 0.14% (n = 290,000). AID 1706, 2009; in the data active = inhibition above about 12%
An asterisk follows results filed as active. Shown are actives, neighbours in structure and some others; about 3.5% of the full set was active somewhere. Cut-off read from the data, not from the text of the source, unless noted: active = inhibition above about 30%; inconclusive = no clear call, values can overlap the other calls; inactive = below that.

Results for COC(=O)c1cccc(S(=O)(=O)N2CCC(C)CC2)c1 ?
BoNT A protease: 0; BoNT-F LC inh: 1; Anthrax LF prot: 8; Autofluor counter: 3308; SARS 3CLpro inh: 4

Results for CCC(C)NC(=O)c1ccc(Cl)c(S(=O)(=O)Nc2ccccc2N2CCOCC2)c1 (configuration not stated) ?
BoNT A protease: 0; BoNT-F LC inh: 2; Anthrax LF prot: 5; Autofluor counter: 3945

Results for Cc1nc2ccccc2n1CCc1nc2c3ccccc3nc(=S)n2[nH]1 ?
BoNT A protease: inconclusive; BoNT-F LC inh: -4; Anthrax LF prot: 0; Autofluor counter: 23484*; SARS 3CLpro inh: -3

Results for Cc1cc(C)c(C#N)c(SCc2ccc(C(=O)O)cc2)n1 ?
BoNT A protease: 0; BoNT-F LC inh: inconclusive; Anthrax LF prot: 32*; Autofluor counter: 3101; SARS 3CLpro inh: 4

What do the screens show for `CC1(C(=O)O)CCC(C(=O)NC2CCCCCC2)C1(C)C` (configuration not stated)?
BoNT A protease: 5; BoNT-F LC inh: 3; Anthrax LF prot: 1; Autofluor counter: 21823*; SARS 3CLpro inh: -1

What do the screens show for `O=C(NCCN1CCOCC1)c1ccc2c(c1)N(Cc1ccccc1F)C(=O)CS2`?
BoNT A protease: 0; BoNT-F LC inh: 0; Anthrax LF prot: -1; Autofluor counter: 4012; SARS 3CLpro inh: 10

How did CCOc1ccc2c(c1)nc(SCC(=O)c1cccs1)n2C do in these assays?
BoNT A protease: -1; BoNT-F LC inh: -11; Anthrax LF prot: -1; Autofluor counter: 4527; SARS 3CLpro inh: 1

What do the screens show for `CCNC(=O)n1nccc1C(C)Oc1ccc(Cl)cc1` (configuration not stated)?
BoNT A protease: 0; BoNT-F LC inh: -2; Anthrax LF prot: -2; Autofluor counter: 21790*; SARS 3CLpro inh: 0

Results for Cc1ccc(CS(=O)(=O)Cc2ccc(C(=O)N3CCC4(CC3)OCCO4)o2)cc1 ?
BoNT A protease: 0; BoNT-F LC inh: -2; Anthrax LF prot: 4; Autofluor counter: 9394; SARS 3CLpro inh: 3

What do the screens show for `CC1Cc2ccccc2N1CC(=O)Nc1cccc(S(N)(=O)=O)c1` (configuration not stated)?
BoNT A protease: 2; BoNT-F LC inh: 0; Anthrax LF prot: 0; Autofluor counter: 3316; SARS 3CLpro inh: 0

Results for CCOC(=O)c1cnn(CCOC(=O)Cc2cccs2)c1NC(=O)Cc1cccs1 ?
BoNT A protease: 1; BoNT-F LC inh: 1; Anthrax LF prot: -1; Autofluor counter: 22856*; SARS 3CLpro inh: 4

Results for O=C1CC(N2CCN(Cc3ccccc3)CC2)C(=O)N1c1ccccc1 (configuration not stated) ?
BoNT A protease: 0; BoNT-F LC inh: 0; Anthrax LF prot: 0; Autofluor counter: 23947*; SARS 3CLpro inh: -4

Results for CC1CCCN(C(=O)c2cc(F)c(F)cc2Cl)C1 (configuration not stated) ?
BoNT A protease: 2; BoNT-F LC inh: -5; Anthrax LF prot: -4; Autofluor counter: 22587*; SARS 3CLpro inh: 2

How did COCCNC(=O)CSc1nc2cc3c(cc2c(=O)n1Cc1ccco1)OCO3 do in these assays?
BoNT A protease: 1; BoNT-F LC inh: 9; Anthrax LF prot: -13; Autofluor counter: 8652; SARS 3CLpro inh: 1

Results for CCc1ccc(NC(=O)c2cc(-c3cccs3)on2)cc1 ?
BoNT A protease: 0; BoNT-F LC inh: 1; Anthrax LF prot: -3; Autofluor counter: 4352; SARS 3CLpro inh: 2

Results for Cc1ccc(NC(=O)c2ccco2)c(NC(=O)c2ccccc2C)c1 ?
BoNT A protease: -1; BoNT-F LC inh: 15; Anthrax LF prot: -3; Autofluor counter: 3387; SARS 3CLpro inh: -3

How did N#CCCN/N=C(\Cc1nc2ccccc2[nH]1)c1ccccc1 do in these assays?
BoNT A protease: 3; BoNT-F LC inh: -2; Anthrax LF prot: 2; Autofluor counter: 22721*; SARS 3CLpro inh: 1

What do the screens show for `COc1ccc(-n2c(C)cc(/C=C3\SC(=S)N(Cc4ccco4)C3=O)c2C)cc1`?
BoNT A protease: 19; BoNT-F LC inh: -6; Anthrax LF prot: 9; Autofluor counter: 6596; SARS 3CLpro inh: -4

How did O=C(/C=C/c1ccc(Cl)cc1)NCCSc1ccccc1 do in these assays?
BoNT A protease: inconclusive; BoNT-F LC inh: 2; Anthrax LF prot: -4; Autofluor counter: 19211*; SARS 3CLpro inh: -2

Results for Cc1cc(NC(=O)NC2(C(F)(F)F)Oc3ccc(Cl)cc3O2)no1 (configuration not stated) ?
BoNT A protease: -1; BoNT-F LC inh: 0; Anthrax LF prot: -3; Autofluor counter: 16576*; SARS 3CLpro inh: 2
